A selection: hits, their analogues and other compounds. The true share with any hit is near 8%.
KB-3-1 cytotox – kills parental KB-3-1 adenocarcinoma cells; KB-3-1 viability, CellTiter-Glo ATP luminescence, 72 h; Potency, µM (top dose mostly 46.1 µM), actives largely listed as cytotoxic; hit rate 1.4% among 400,000; note: % is set by controls: 0 for no effect and ±100 for the full control effect; nearly all actives have a fitted effect of over 60% in size
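Here the drug-naive KB-3-1 line serves as comparator for MDR sub-line selectivity; cells received compound titrations, 72 h at 37 °C, then CellTiter-Glo readout.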
HT1080 IDH1KD tx – toxicity to HT-1080 IDH1 knockdown cells (counter line). AID 686971. hit rate 2% among 360,000. Potency, µM (highest dose often 46.1 µM), for inactives: at the top dose activity, negative = toxicity, usual class: cytotoxic. HT-1080 IDH1 knockdown viability, ATP luminescence, 48 h;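 note: 0% = DMSO wells and -100% = cell-free medium wells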
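HT-1080-IDH1KD cells (IDH1 knocked down), 750/well in RPMI with 5% FBS, treated with compound 48 h at 37 degrees C. Viability by CellTiter-Glo luminescence, normalised to DMSO and no-cell wells; concentration-response curves classed.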
MCF10A rerep – induces DNA re-replication in MCF 10a normal breast cells | MCF 10A DNA re-replication, Hoechst nuclear intensity, 48 h | Potency, µM (highest dose often 46.1 µM), for the others: at the top dose activity, positive = re-replication, most hits filed as activators | hit rate 2.9% among 350,000 | AID 624296; note: % of control where 0% means no effect; nearly all actives have a fitted effect of over 50% in size
KB-V1 MDR tox – kills drug-selected multidrug resistant KB-V1 cells; KB-V1 MDR cells viability, CellTiter-Glo, 72 h; Potency, µM (top dose mostly 46.1 µM), hits mostly cytotoxic; hit rate 3.4% among 400,000; note: % is set by controls: 0 for no effect and ±100 for the full control effect; nearly all actives have a fitted effect of over 60% in size
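Cells of the MDR subline KB-V1 are plated, dosed with compound at multiple concentrations, and incubated 72 h at 37 degrees C; CellTiter-Glo is then added and luminescence read after 10 min.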
SW480 rereplic – DNA re-replication induction in SW480 cells; Potency, µM (doses to about 46.1 µM), for the others: at the highest dose re-replication activation, usual class: activators; SW480 DNA re-replication, Hoechst DNA content imaging, 48 h; hit rate 1.8% among 340,000; AID 624297; note: % of control where 0% means no effect; nearly all actives have a fitted effect of over 55% in size
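Per well, 250 cells were exposed to pinned compound for 48 hr. Nuclear DNA was visualised with Hoechst (40 min, 37 C) and total object intensity recorded by fluorescence scanning.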
HT1080NT lethal – kills 2HG-producing HT-1080-NT fibrosarcoma cells; HT-1080-NT fibrosarcoma viability, CellTiter-Glo ATP luminescence, 48 h; Potency, µM (doses to about 46.1 µM), for inactives: top-dose activity, negative = less viability, most hits filed as cytotoxic; hit rate 1.6% among 360,000; AID 686970;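 note: NT is the 2HG producing partner of a matched IDH1 knockdown line; 0% = DMSO-treated cells and -100% = media-only wells without cells; nearly all actives have a fitted effect of over 55% in size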
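Viability of the 2HG-overproducing fibrosarcoma line after 48 hours of compound exposure at 37 degrees C was determined by luminescence with CellTiter-Glo, and concentration-effect curves were then fitted and categorized.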
The depositor's hits bear a star; i = inactive; u = inconclusive; x = no result given; [ ] = another dose, or the depositor's remark. Calls come from the whole dose curve; as a rule, active = well fitted curve in the direction sought with a large enough effect; inconclusive = small, poorly fitted or top-dose-only effect, or another doubt; inactive = no such curve, though single readings can be large; an effect the other way counts as inactive or inconclusive. Potency is the fitted concentration of half-maximal effect.

SMILES	KB-3-1 cytotox	HT1080 IDH1KD tx	MCF10A rerep	KB-V1 MDR tox	SW480 rereplic	HT1080NT lethal
O=C(O)C1CCCCC1C(=O)NC1C2CC3CC(C2)CC1C3 (stereo not drawn)	i	5%	11%	u	1%	8%
CCOc1ccc(CNC(=O)CSc2cc(=O)n(CC)c3ccccc23)cc1	i	x	x	i	x	x
CCn1ccc2c(OCC(=O)NCc3ccc(C)cc3)cccc2c1=O	i	x	x	u	x	x
COc1cccc(NC(=O)CSc2nnc(CNC(=O)c3ccco3)n2C)c1	i	u	-2%	i	-16%	u
O=c1c2nncn2c2cccnc2n1CCNc1ncc(C(F)(F)F)cc1Cl	u	3%	-1%	i	u	-16%
CC(=O)c1ccc(-c2nc3c4ccccc4ccn3c2C(C)=O)o1	u	16%	-6%	7.3µM*	7%	16%
CCC(C)(C)NC(=O)CN(C(=O)CCC(=O)Nc1ccccn1)c1ccc2c(c1)OCO2	i	4%	-3%	i	-6%	-5%
O=C(Nc1ccc(F)cc1F)c1ccc(-n2cccn2)nc1	i	5%	-1%	i	-5%	13%
Cc1ccc(C)c(S(=O)(=O)Nc2cc(SCC(=O)O)c(O)c3ccccc23)c1	u	18µM*	u	u	u	23µM*
CCCCC[C@H](C)N1C[C@@H](COCc2ccccc2)Oc2cc(N3CC[C@H](N(C)C)C3)ccc2S1(=O)=O	i	-25%	x	u	x	u
Cc1ccc(C(=O)OCC(=O)c2ccc(CC(=O)N3CCOCC3)s2)cc1C	i	3%	2%	i	3%	1%
N#Cc1ccc(OCC(=O)OCCCOC(=O)COc2ccc(C#N)cc2)cc1	i	2%	-2%	i	-7%	2%
O=C(NC(c1ccc(Cl)cc1)c1cnccn1)C1CCN(Cc2ccc(Oc3ccccc3)cc2)CC1 (stereo not drawn)	u	16µM*	x	u	x	u
CN(CCCN1c2ccccc2CCc2ccccc21)CC(=O)c1ccc(Cl)cc1	x	x	33µM*	x	u	x
CCOC(=O)c1cccc(NC(=O)CN2CCN(c3ccc(OC)cc3)CC2)c1	i	9%	-4%	21µM*	0%	2%
COC(=O)[C@@]12C[C@@H](CC(=O)NCc3ccccc3)C(=O)N(CCc3ccc(OC)c(OC)c3)C1=CCC(C)(C)C2	i	-4%	x	u	x	-21%
O=[N+]([O-])c1ccccc1S(=O)c1ccccc1[N+](=O)[O-]	u	u	x	u	x	21µM*
C=CCSc1nc2c(c(=O)[nH]c(=O)n2C)n1C/C=C(/C)Cl	i	-2%	16%	13µM*	-8%	-1%
CCc1ccc(NC(=O)CSc2ccc(-c3ccccn3)nn2)cc1	u	-28%	12µM*	i	12%	u
CCCCSc1nc(C)c(CC(=O)OC)c(=O)[nH]1	i	9%	0%	i	2%[9.22 µM]	13%
Cc1cc(C)c2[nH]c(=O)c(CN(CC3CCCO3)C(=S)NCc3ccco3)cc2c1 (stereo not drawn)	i	24%	-1%	i	-2%	13%
CC(C)c1ccc(-c2cc(C(=O)N3N=C(C(F)F)CC3(O)C(F)F)c3ccccc3n2)cc1 (stereo not drawn)	u	u	4.5µM*	u	u	u
Cn1c(N2CCCCC2)nc2c1c(=O)n(Cc1cccc(Br)c1)c(=O)n2C	i	15%	6%	10µM*	-6%	5%
Cc1ccccc1OCC(=O)N(Cc1cccs1)C1CCS(=O)(=O)C1 (stereo not drawn)	i	-3%	-178%[0.0737 µM]	i	-5%	-1%
Cc1c(/C=C2\SC(=Nc3cccc(C(=O)O)c3)NC2=O)c2ccccc2n1C	i	4%	1%	i	15%	4%
SMILES	KB-3-1 cytotox	HT1080 IDH1KD tx	MCF10A rerep	KB-V1 MDR tox	SW480 rereplic	HT1080NT lethal
O=C(c1[nH]c(C(F)(F)F)nc1-c1ccccc1)N1CCc2c([nH]c3ccccc23)C1	5.8µM*	4.6µM*	x	i	x	u
CCCCNC(=O)CC(C(=O)N1CCc2ccccc21)n1ccnc1 (stereo not drawn)	i	10%	-1%	i	-6%	-1%
CCN(Cc1ccccc1)S(=O)(=O)c1nc2nc(C)c(C)c(C)n2n1	i	1%	0%	18µM*	-17%	0%
Cc1nc2ccc(C(=O)N3c4ccccc4CC3C)cc2s1 (stereo not drawn)	u	18µM*	u	u	u	u
COc1cc(C=C2CCCC(=Cc3ccc(OCC4CO4)c(OC)c3)C2=O)ccc1OCC1CO1 (stereo not drawn)	u	u	x	u	x	16µM*
CCC(C)NCCCOc1c(C)cc(C)cc1Br (stereo not drawn)	i	u	u	i	16µM*	u
Cc1ccc2nc(Cl)c(/C=C/C(=O)c3ccco3)cc2c1	u	-20%	u	i	-3%	u
Cc1cc(Cl)cc(Br)c1OCCCN1C(=O)NC(C)(C)C1=O	u	5%	10%	18µM*	6%	-4%
CCn1c(=O)cc(SCC(=O)Nc2ccc3c(c2)OCCO3)c2ccccc21	i	-5%	23%	16µM*	-3%	2%
CCOc1cc(/C=C\[N+](=O)[O-])ccc1OCC(=O)N1CCOCC1	i	18µM*	6.5µM*	u	26%	u
CCOC(=O)c1sc(NC(=O)Cc2c(F)cccc2Cl)nc1C	i	-1%	8%	u	6%	1%
CCN1CCN(C(c2cccnc2)c2c(NC(=O)c3ccco3)sc(C)c2C)CC1 (stereo not drawn)	i	0%	u	i	-32%	-1%
COc1ccc(N2CCC(CNC(=S)Nc3cc(C)ccc3C)C2)cc1 (stereo not drawn)	i	3%	2%	18µM*	-31%	-22%
CCCC(=O)NC1=C(Cl)C(=O)c2ccccc2C1=O	u	7.3µM*	u	u	6.5µM*	u
CCOC(=O)CCc1nc2ccccc2[nH]c1=O	i	7%	4%	i	-8%	12%
